This excerpt belongs to a sample that is enriched for hits.
nsP2pro inh = blocks chikungunya virus nsP2 protease peptide cleavage | Q8JUX6 | FRET peptide cleavage, nsP2pro, fluorescence 1 h | Potency, µM (titrated, usually from 24.9 µM), most hits filed as inhibitors | 31,000 compounds, 1.1% hits | AID 1964107; also: nearly all actives have a fitted effect of over 60% in size
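Purified recombinant nsP2pro (150 nM final) in 10 mM Tris-HCl pH 8.0 with 0.01% Tween 20 was preincubated 15 min at room temperature with compound (7 concentrations, up to 25 uM). FRET peptide 2 substrate (2.5 uM final) was then added; fluorescence was read after 1 h.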
CHIKV nsP2 cell = inhibits CHIKV nsP2 protease in cells; shares compounds with nsP2pro inh; cell-based CHIKV nsP2 protease reporter assay; Potency, µM (highest dose often 51.1 µM), hits mostly inhibitors; 450 compounds, 10% hits; AID 1964100; also: nearly all actives have a fitted effect of over 70% in size
Target sequence (Q8JUX6 220-798 limits assumed): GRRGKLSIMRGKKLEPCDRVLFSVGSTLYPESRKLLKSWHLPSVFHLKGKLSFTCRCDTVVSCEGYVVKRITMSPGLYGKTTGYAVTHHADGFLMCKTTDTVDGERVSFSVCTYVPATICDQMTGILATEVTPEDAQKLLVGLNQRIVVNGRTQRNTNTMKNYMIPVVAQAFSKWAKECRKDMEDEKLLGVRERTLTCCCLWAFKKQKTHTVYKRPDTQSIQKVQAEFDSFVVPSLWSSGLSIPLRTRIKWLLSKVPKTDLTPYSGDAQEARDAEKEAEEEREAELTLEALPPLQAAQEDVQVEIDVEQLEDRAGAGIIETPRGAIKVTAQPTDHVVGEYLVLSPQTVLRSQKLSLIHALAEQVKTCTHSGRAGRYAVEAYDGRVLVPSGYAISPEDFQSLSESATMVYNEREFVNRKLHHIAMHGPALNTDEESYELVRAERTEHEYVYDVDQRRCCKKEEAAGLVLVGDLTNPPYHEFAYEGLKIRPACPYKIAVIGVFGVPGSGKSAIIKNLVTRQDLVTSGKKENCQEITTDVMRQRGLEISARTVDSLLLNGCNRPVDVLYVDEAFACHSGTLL
CHIKV NSP2 FL = inhibits full-length CHIKV NSP2 enzyme; shares compounds with nsP2pro inh; Full-length CHIKV NSP2 protease enzymatic counterscreen; Potency, µM (top dose mostly 50.7 µM), usual class: inhibitors; 410 compounds, 39% hits; AID 1964101; also: nearly all actives have a fitted effect of over 65% in size
Furin counter = inhibits human furin in a CHIKV nsP2 protease selectivity counterscreen | Potency, µM (highest dose often 50.6 µM), hits mostly inhibitors | Recombinant human furin enzymatic counterscreen, fluorogenic substrate | shares compounds with nsP2pro inh | AID 1964102 | 410 compounds, 6% hits
nsP2 NS23 pep = nsP2pro inhibition on native NS2/3 peptide substrate. Purified CHIKV nsP2 protease, endogenous NS2/3 peptide cleavage. 410 compounds, 34% hits. shares compounds with nsP2pro inh. Potency, µM (top dose mostly 51 µM), usual class: inhibitors. AID 1964103; also: nearly all actives have a fitted effect of over 55% in size
Papain cs = papain protease inhibition, counterscreen for nsP2pro inhibitors; shares compounds with nsP2pro inh; purified papain protease activity, enzymatic inhibition; Potency, µM (doses to about 51 µM), most hits filed as inhibitors; 410 compounds, 5% hits; AID 1964104
nsP2pro confirm = confirmation of CHIKV nsP2 protease inhibitors; shares compounds with nsP2pro inh; CHIKV nsP2 protease enzymatic activity, qHTS; Potency, µM (titrated, usually from 25.5 µM), most hits filed as inhibitors; 410 compounds, 43% hits; AID 1964105; also: nearly all actives have a fitted effect of over 75% in size
HCV NS3 counter = inhibits HCV NS3/4A protease in an nsP2pro selectivity counterscreen; shares compounds with nsP2pro inh; HCV NS3/4A protease biochemical counterscreen; Potency, µM (doses to about 50.9 µM), most hits filed as inhibitors; 410 compounds, 20% hits; also: nearly all actives have a fitted effect of over 55% in size
Each line names hits and unclear results; the compound was inactive in the other large screens (follow-up assays come after a bar, where shown). Calls follow the shape of the full dose curve.

O=c1c(NS(=O)(=O)Cc2ccccc2)ccc2n1C[C@H]1C[C@@H]2CN(S(=O)(=O)c2ccccc2)C1	nsP2pro inh inconclusive | CHIKV nsP2 cell inactive | CHIKV NSP2 FL inconclusive | Furin counter inactive | nsP2 NS23 pep inconclusive | Papain cs inactive | nsP2pro confirm inconclusive | HCV NS3 counter inconclusive
CC(=O)c1ccc(N2CCN(S(=O)(=O)c3ccc4[nH]c(=O)oc4c3)CC2)cc1	none
O=C(Nc1cncc(Cc2ccccc2)c1)c1ccc(-c2cccc([N+](=O)[O-])c2)o1	none
C=C(C)C(O)COc1ccc(CC(=O)O)cc1 (centres undefined)	none
Cc1ccc(OCCn2c(CCNC(=O)c3ccc[nH]3)nc3ccccc32)cc1	none
CC1[C@@H](O)[C@@H](O)C2[C@]3(C)C(C[C@H]4OC(=O)[C@H](O)[C@]1(O)[C@@]24C)C(C)(O)C[C@H](O)[C@H]3O (some centres undefined)	none
Cc1nn(C)cc1S(=O)(=O)NC(=O)c1ccc(-n2ccc(OCC(C)(C)C(F)(F)F)n2)nc1N1C[C@@H](C)CC1(C)C	none
CNC(=O)c1cc(C)nc2onc(C3CCN(C(=O)NC4CCCC4)C3)c12 (centres undefined)	none
COc1cc(O)c(C(CC(=O)N2CCCC(C(F)(F)F)C2)c2ccc3c(c2)OCO3)c(OC)c1 (centres undefined)	none
COc1ccc(C(=O)N2CC(=O)N(c3ccc(C)cc3)CC2C)c(OC)n1 (centres undefined)	none
c1c[nH]c(CNc2ncnc3ccc(-c4ccoc4)cc23)n1	none
O=C(CCCc1ccc2cccnc2n1)NCc1cc(-c2ccc(F)c(C(F)(F)F)c2)no1	none
Cc1cc(=O)oc2c3c(ccc12)OCN(Cc1ccccc1Cl)C3	none
CC(Cc1ccccc1)C(=O)Nc1ccc(Cl)cc1C(=O)O (centres undefined)	none
CN[C@@H]1[C@H](O[C@H]2[C@H](O[C@@H]3[C@@H](O)[C@H](O)[C@@H](N=C(N)N)[C@H](O)[C@H]3NC(=N)N)O[C@@H](C)[C@]2(O)CO)O[C@@H](CO)[C@H](O)[C@H]1O	none
COc1ccccc1OC1(C(=O)O)CCN(Cc2ccc(-c3ccn[nH]3)o2)CC1	nsP2pro inh 1µM | CHIKV nsP2 cell inconclusive | CHIKV NSP2 FL inconclusive | Furin counter inactive | nsP2 NS23 pep inactive | Papain cs inactive | nsP2pro confirm inactive | HCV NS3 counter inactive
O=C(Nc1cccc(Cc2ccccc2)n1)c1ccc(-c2cccc([N+](=O)[O-])c2)o1	nsP2pro inh 10µM | CHIKV nsP2 cell inactive | CHIKV NSP2 FL inconclusive | Furin counter inactive | nsP2 NS23 pep inactive | Papain cs inactive | nsP2pro confirm inconclusive | HCV NS3 counter inactive
O=S(=O)(Nc1cccn2nc(C3CC3)nc12)c1cccnc1	nsP2pro inh inconclusive | CHIKV nsP2 cell inactive
Cc1ccc(-n2nc(C)c([C@H]3C=C[C@@H](OC(=O)Nc4ccc(C(C)C)cc4)C3)c2C)cc1Cl	none
COc1cc(F)ccc1-c1nc(-c2c(C)noc2C)cc2[nH]c(C)cc12	none
CC(=O)Nc1cccc2c1c(Sc1ccc(Cl)cc1)c(C)n2CC(=O)O	nsP2pro inh 9.88µM | CHIKV nsP2 cell inactive | CHIKV NSP2 FL inactive | Furin counter inactive | nsP2 NS23 pep inactive | Papain cs inactive | nsP2pro confirm inactive | HCV NS3 counter inactive
O[C@H]1CC[C@@H](Cc2cc(-c3ccc(F)cc3)on2)O[C@@H]1CNC1CCCCC1	none
CN(C)c1cc(NC(=O)CNC(C)(C)C)c(O)c2c1C[C@H]1C[C@H]3[C@H](N(C)C)C(=O)C(C(N)=O)=C(O)[C@]3(O)C(=O)C1=C2O	none
COc1ccc2c(C(=O)c3ccc(Cl)cc3)c(C)n(CC(=O)O)c2c1	none
OCC1OC(c2ccc(Cl)c(Cc3ccc(OC4CCOC4)cc3)c2)C(O)C(O)C1O (centres undefined)	none
CN(CCc1ccccn1)[C@H]1[C@@H]2OC[C@@H](O2)[C@@H](NC(=O)Nc2cccc(C#N)c2)[C@@H]1O	none
C[C@@H]1O[C@@H](O[C@H]2[C@H](O[C@H]3[C@H](O[C@H]4CC[C@@]5(C)C(CC[C@]6(C)C5CC=C5[C@@H]7CC(C)(C)CC[C@]7(C(=O)O[C@@H]7O[C@H](CO)[C@@H](O[C@@H]8O[C@@H](C)[C@H](O)[C@@H](O)[C@H]8O)[C@H](O)[C@H]7O)CC[C@]56C)C4(C)C)OC[C@H](O)[C@@H]3O)O[C@H](CO)[C@@H](O)[C@@H]2O)[C@H](O)[C@H](O)[C@H]1O (some centres undefined)	none
O=C(Nc1ccc2[nH]nc(-c3ccncc3)c2c1)[C@@H]1CCN(CC(=O)N2CCN(c3ccc(-c4ncccn4)cc3)CC2)C1	none
NC(=O)[C@H]1C[C@@H](O)[C@H](O)[C@H]2[C@@H]1SC(=Nc1ccc(Cl)cc1)N2CC1CCCCC1	none
CC(C)[S+](=O)([O-])N1CCC2(CC1)CC(c1cccc(C(F)(F)F)c1)=NO2	none
COc1ccc(NC(=O)C(OC(=O)CNC(=O)c2ccccc2)c2ccccc2)c(C)c1 (centres undefined)	none
COc1ccccc1NC(=O)C1=C(C)Nc2nc(-c3ccco3)nn2C1c1ccccc1F (centres undefined)	nsP2pro inh inconclusive | CHIKV nsP2 cell inactive
Cc1cccc(-c2ncc(CN(CCC(N)=O)Cc3ccccc3)cn2)c1	none
O=[N+]([O-])c1ccc(S(=O)(=O)Nc2cnc3ccccc3c2)cc1	nsP2pro inh 6.3µM | CHIKV nsP2 cell inactive | CHIKV NSP2 FL inactive | Furin counter inactive | nsP2 NS23 pep inactive | Papain cs inactive | nsP2pro confirm inactive | HCV NS3 counter inactive
N#Cc1c(-c2ccccc2C(F)(F)F)nc2ccccc2c1NCc1ccc(-c2ccnc(C(F)(F)F)c2)cc1	none
Cc1c(Cc2ccc3ccccc3n2)c2cc(F)ccc2n1CC(=O)O	nsP2pro inh inconclusive | CHIKV nsP2 cell inactive | CHIKV NSP2 FL inactive | Furin counter inactive | nsP2 NS23 pep inactive | Papain cs inactive | nsP2pro confirm inconclusive | HCV NS3 counter inactive
COC(O)(CC(C)C)C1Oc2cc(C)[nH]c(=O)c2O1 (centres undefined)	nsP2pro inh 8.81µM | CHIKV nsP2 cell inactive | CHIKV NSP2 FL inactive | Furin counter inactive | nsP2 NS23 pep inactive | Papain cs inactive | nsP2pro confirm inactive | HCV NS3 counter inactive
COc1cc2c(cc1-c1ccc(CO)cc1)NC(=O)C21CCN(C)CC1	none
C=C[C@]1(C)C[C@@H](OC(=O)CSC2C[C@H]3CC[C@@H](C2)N3C)C2(C)[C@H](C)CCC3(CCC(=O)[C@H]32)[C@@H](C)[C@@H]1O (some centres undefined)	none
CCC1CCCCN1C(=O)c1nn(-c2ccc(OC)cc2)c(=O)c2c1c1ccccc1n2C (centres undefined)	none
CS(=O)(=O)c1ncc(Cl)c(C(=O)N(Cc2ccc(Cl)cc2)Cc2ccco2)n1	nsP2pro inh 4.8µM | CHIKV nsP2 cell 2.6µM | CHIKV NSP2 FL inconclusive | Furin counter inactive | nsP2 NS23 pep 4.1µM | Papain cs inactive | nsP2pro confirm 2.2µM | HCV NS3 counter inactive
O=C(NCc1nc(-c2ncccn2)no1)c1csc(-c2cccs2)n1	none

Bioassay records as filed in PubChem BioAssay.
